This passage reports Potency, outcome and activity change, negative = inhibition results from PubChem BioAssay (NCATS).

Values without a mark were called inactive. Records with an inconclusive call do not appear. Activity calls are given as the source filed them. Unless noted, calls follow the shape of the dose curve; as a rule, active = well fitted curve in the direction sought with a large enough effect; inconclusive = small, poorly fitted or top-dose-only effect, or another doubt; inactive = no such curve, though single readings can be large; an effect the other way counts as inactive or inconclusive.

Assay [1] concerns the target Cytochrome P450 1A2 (Homo sapiens) (UniProt P05177). Kind of assay: p450-cyp1a2 (AID 410; calls by dose curve; also: potency is read from the fitted curve at half-maximal effect). The essentials:
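20nM CYP1A2 with 100uM Luciferin-ME (at Km) in 100mM KPO4; compound preincubated 10 min, NADPH regeneration added, 60 min at room temperature. Luciferin quantified by luminescence after detection reagent; normalized to 57 uM furafylline.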

The target of assay [2] is Glucocorticoid receptor (Homo sapiens) (UniProt P04150). Kind of assay: GR-GFP Redistribution (AID 450;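 active = compounds whose dose series gives a full or clear partial fitted curve of increased nuclear translocation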; also: potency is read from the fitted curve at half-maximal effect). The settings on record: U2OS GR-GFP nuclear translocation, laser cytometry, 2 h.
Sequence of Glucocorticoid receptor (Homo sapiens) (P04150 whole entry, looked up, the tested form may be a part): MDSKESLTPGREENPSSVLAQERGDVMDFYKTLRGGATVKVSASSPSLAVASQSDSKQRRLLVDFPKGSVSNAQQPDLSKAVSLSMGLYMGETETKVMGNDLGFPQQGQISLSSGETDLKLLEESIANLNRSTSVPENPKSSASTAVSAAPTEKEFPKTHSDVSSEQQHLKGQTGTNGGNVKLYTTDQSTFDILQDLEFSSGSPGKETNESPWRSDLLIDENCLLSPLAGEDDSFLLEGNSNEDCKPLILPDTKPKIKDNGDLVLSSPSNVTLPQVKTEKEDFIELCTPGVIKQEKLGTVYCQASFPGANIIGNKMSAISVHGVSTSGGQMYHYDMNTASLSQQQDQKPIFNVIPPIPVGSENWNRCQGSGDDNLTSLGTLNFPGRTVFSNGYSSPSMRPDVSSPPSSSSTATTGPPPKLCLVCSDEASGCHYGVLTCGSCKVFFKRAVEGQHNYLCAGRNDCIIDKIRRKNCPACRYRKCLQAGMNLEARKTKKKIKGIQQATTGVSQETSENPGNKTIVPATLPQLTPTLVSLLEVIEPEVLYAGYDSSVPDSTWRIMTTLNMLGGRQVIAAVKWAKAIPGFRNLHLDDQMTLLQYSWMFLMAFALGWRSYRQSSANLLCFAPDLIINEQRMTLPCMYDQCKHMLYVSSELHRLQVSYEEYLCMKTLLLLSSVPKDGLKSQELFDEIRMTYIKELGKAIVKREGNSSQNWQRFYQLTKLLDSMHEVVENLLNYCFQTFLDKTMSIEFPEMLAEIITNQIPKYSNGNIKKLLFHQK
Assay [3] has the same target. Kind of assay: GR-EFC Redistribution (AID 451; calls by dose curve; also: potency is read from the fitted curve at half-maximal effect). The following applies: CHO-K1 GR-EFC translocation, beta-gal luminescence, 2 h. The essentials: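 CHO-K1 cells expressing nuclear EA and GR-ED fragments of b-gal; compounds titrated up to 46 uM final, 2 h at 37 C. GR nuclear translocation read as complemented b-gal luminescence after 1 h RT detection.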
The target of assay [4] is Mitogen-activated protein kinase 10 (Mus musculus) (UniProt Q61831). In words: JNK3 AlphaScreen Assay (AID 530; active = well fitted curve in either direction with a large enough effect, not every such curve was filed as active;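 also: kinase came from lysate of stimulated human HepG2 cells; signal reports phosphorylation of biotinylated GST-cJun 1-79 at Ser73 with 10 µM ATP; % is scaled to controls: 0 for no effect and ±100 for the full control effect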). A digest of the protocol: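 Pre-activated (IL-1β/TNFα) JNK3 in HepG2 lysates phosphorylates biotin-GST-cJun(1-79), 10 uM ATP; anti-phospho-cJun(Ser73) AlphaScreen read at room temperature, pH 7.6 Tris buffer. Compounds pre-incubated 15 min as titrations.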
For orientation: Alpha assays give light when donor and acceptor beads are brought close together.

The target of assay [5] is Guanine nucleotide-binding protein G(i) subunit alpha-1 (Homo sapiens) (UniProt P63096). In words: qHTS Assay for Inhibitors of RGS12 GoLoco Motif Activity (Green Fluorophore) (AID 879).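 Also: 0% = labeled peptide with Gαi1 and full inhibition = labeled peptide alone without protein; negative values mean loss of peptide binding seen as reduced polarization.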 A digest of the protocol: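 Fluorescence polarization assay: 50 nM Gαi1 with 10 nM FITC-labeled RGS12 GoLoco peptide in 10 mM Tris pH 7.5, 150 mM NaCl, 0.1 mM GDP, 0.05% NP40, 10 min at room temperature with compound.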
In general terms: Quantitative high-throughput screening tests each substance at several concentrations.

Assay [6] deals with Cytochrome P450 3A4 (Homo sapiens) (UniProt P08684). In words: qHTS Assay for Activators of Cytochrome P450 3A4 (AID 885). Also: nearly all actives have a fitted effect of over 65% in size. The essentials:
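Human CYP3A4 (20 nM) with Luciferin-PPXE at 25 uM (its KM) in 200 mM KPO4; 10 min compound preincubation, then NADPH regeneration and 60 min reaction at RT. Luciferin read by luminescence; normalized to 57 uM ketoconazole full inhibition.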

Assay [7] concerns the target Muscarinic acetylcholine receptor M1 (Rattus norvegicus) (UniProt P08482). In words: qHTS Assay for Antagonists of Acetylcholine Muscarinic M1 Receptor: Kinetic Measurement of Intracellular Calcium Response (AID 943). Also: potency is read from the fitted curve at half-maximal effect; nearly all actives have a fitted effect of over 75% in size. The essentials:
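CHO cells expressing rat M1 receptor, Fluo-4 loaded, preincubated 10 min with compound, then stimulated with EC80 carbachol (100 nM final). Kinetic calcium fluorescence over 4 min; response taken as peak over basal signal.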

For assay [8] the target is unchanged. In words: qHTS Assay for Antagonists of Acetylcholine Muscarinic M1 Receptor: Measurement of IP-One Response (AID 944). Also: nearly all actives have a fitted effect of over 75% in size. A digest of the protocol:
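CHO cells stably expressing rat M1, pretreated 10 min with compound, then stimulated 30 min with carbachol at EC80 (200 nM) in LiCl-containing buffer pH 7.4; IP1 accumulation read by HTRF competition (665/620 nm).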

Assay [9] deals with Pyruvate kinase (Leishmania mexicana) (UniProt Q27686). In words: qHTS Validation Assay for Inhibitors of Leishmania Mexicana Pyruvate Kinase (AID 945).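 Also: 0% = DMSO only neutral control wells.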 A digest of the protocol: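 qHTS eight-point titrations against 0.2 nM LmPYK (E451W) in imidazole buffer pH 7.2 with 0.5 mM PEP, 0.1 mM ADP; 1 h, room temperature. Readout: PKLight luminescence, normalized to neutral DMSO wells.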

Assay [10] concerns the target Pyruvate kinase PKM (Homo sapiens) (UniProt P14618). In words: qHTS Assay for Activators of Human Muscle Pyruvate Kinase (AID 954; active = well fitted curve in the direction sought with a large enough effect, not every such curve was filed as active;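 also: 0% = uninhibited enzyme and -100% = no enzyme or full thiadiazolimine inhibition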). A digest of the protocol:
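Purified human PKM2 (0.1 nM) with 0.5 mM PEP (Km) and 0.1 mM ADP in 50 mM imidazole pH 7.2, KCl, MgCl2, 1 h at room temperature; ATP formed read by coupled luciferase luminescence. Normalized to no-enzyme/110 uM thiadiazolimine inhibition; 0.3 nM enzyme column for activation.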

Assay [11] addresses Alpha-galactosidase (Coffea arabica) (UniProt Q42656). Kind of assay: Counterscreen for Glucocerebrosidase Inhibitors: qHTS Assay for Coffee Bean alpha-Galactosidase at pH 4.5 (AID 957).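 Also: plate controls were enzyme alone for no effect and no enzyme for full effect.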 A digest of the protocol:
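Coffee bean enzyme (2 nM) with 80 uM 4-methylumbelliferyl alpha-D-galactopyranoside in 50 mM citric acid, 0.005% Tween-20, pH 4.5, 20 min at room temperature; compounds 0.7 nM–77 uM. Stopped at pH 10, fluorescence 365/440 nm; AC50 from Hill fits.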
In general terms: The purpose of a counterscreen is to sort out artefacts and off-target activity.

In assay [12] the target is Alpha-galactosidase A (Homo sapiens) (UniProt P06280). Kind of assay: Counterscreen for Glucocerebrosidase Inhibitors: qHTS Assay for Human alpha-Galactosidase at pH 4.5 (AID 992). Also: 0% is about no effect. The essentials: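 Human enzyme (2 nM) with 80 uM 4-methylumbelliferyl alpha-D-galactopyranoside in 50 mM citric acid, 0.005% Tween-20, pH 4.5, 20 min at room temperature. Compounds 0.7 nM–77 uM; fluorescence Ex 365/Em 440 after pH 10 stop; AC50 from Hill fits.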

In assay [13] the target is alpha-glucosidase (Oryza sativa, rice) (UniProt Q653V4). In words: Counterscreen for Glucocerebrosidase Inhibitors: qHTS Assay for Rice alpha-Glucosidase at pH 5.0 (AID 997).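 Also: 0% = full activity with enzyme and -100% = basal without enzyme.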 A digest of the protocol:
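Rice alpha-glucosidase (4 nM final) with 400 uM 4-methylumbelliferyl-alpha-D-glucopyranoside in citrate buffer pH 5.0, 20 min at room temperature, stopped at pH 10; fluorescence 365/440 nm, compounds 0.7 nM–77 uM, AC50 from Hill fits.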

The target of assay [14] is Alpha-galactosidase (Coffea arabica) (UniProt Q42656). In words: Counterscreen for Glucocerebrosidase Inhibitors: qHTS Assay for Coffee Bean alpha-Galactosidase at pH 5.9 (AID 998).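 Also: plate controls were uninhibited enzyme for no effect and no-enzyme basal signal for full effect.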 The essentials:
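Green coffee bean enzyme (2 nM) with 4-methylumbelliferyl alpha-D-galactopyranoside (80 uM) in 50 mM citric acid, 0.005% Tween-20, pH 5.9, 20 min at room temperature; compounds 0.7 nM–77 uM. Stopped at pH 10, fluorescence Ex365/Em440; Hill-fit AC50.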

The target in assay [15] is 3',5'-cyclic-AMP phosphodiesterase 4B (Homo sapiens) (UniProt Q07343). Kind of assay: qHTS Assay for Inhibitors of PDE-IV (AID 607; active = well fitted activation curve with a large enough effect in the main read-out, with a control signal flat, not every such curve was filed as active; also: % of control where 0% means no effect). A digest of the protocol: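 HEK293 ACTOne cells with CNG channel (1000/well), endogenous PDE4; membrane potential dye, compounds up to 22.9 uM final. Fluorescence Ex 535/Em 590; RO 20-1724 (100 uM final) as reference.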
Sequence of 3',5'-cyclic-AMP phosphodiesterase 4B (Homo sapiens) (Q07343 whole entry, looked up): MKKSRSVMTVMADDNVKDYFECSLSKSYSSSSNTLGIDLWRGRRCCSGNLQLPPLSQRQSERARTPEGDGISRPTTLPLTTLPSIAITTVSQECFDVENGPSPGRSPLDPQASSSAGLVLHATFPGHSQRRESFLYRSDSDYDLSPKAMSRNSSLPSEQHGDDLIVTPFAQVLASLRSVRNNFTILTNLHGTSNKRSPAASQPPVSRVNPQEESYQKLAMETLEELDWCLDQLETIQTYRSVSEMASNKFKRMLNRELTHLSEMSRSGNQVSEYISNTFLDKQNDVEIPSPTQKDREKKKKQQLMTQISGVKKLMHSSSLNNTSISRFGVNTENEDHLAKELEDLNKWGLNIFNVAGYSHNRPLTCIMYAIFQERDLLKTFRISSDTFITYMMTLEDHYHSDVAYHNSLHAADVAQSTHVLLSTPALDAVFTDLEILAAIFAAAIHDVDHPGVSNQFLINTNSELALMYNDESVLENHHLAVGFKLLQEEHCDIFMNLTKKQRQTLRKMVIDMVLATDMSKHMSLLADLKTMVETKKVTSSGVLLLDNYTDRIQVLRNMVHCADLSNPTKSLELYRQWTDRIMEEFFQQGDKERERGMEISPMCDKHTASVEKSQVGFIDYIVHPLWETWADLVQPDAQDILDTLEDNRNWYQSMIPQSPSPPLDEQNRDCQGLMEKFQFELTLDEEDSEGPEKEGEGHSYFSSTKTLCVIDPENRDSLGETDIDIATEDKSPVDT
For assay [16], the target named is Cytochrome P450 2C9 (Homo sapiens) (UniProt P11712). Kind of assay: qHTS Assay for Inhibitors and Substrates of Cytochrome P450 2C9 (AID 883). Also: nearly all actives have a fitted effect of over 60% in size. Also: potency is read from the fitted curve at half-maximal effect. As to activity change, negative = inhibition: % is scaled to controls: 0 for no effect and ±100 for the full control effect. A digest of the protocol:
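10nM CYP2C9 + 100uM Luciferin-H (=KM), 25mM KPO4; cpd 10 min 37C; NADPH regen, 60 min 37C; stop/detect with P450 Glo-Buffer 20 min; luminescence. Norm. to 57uM sulphaphenazole as full inhibition.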

In assay [17] the target is Cytochrome P450 2D6 (Homo sapiens) (UniProt P10635). In words: qHTS Assay for Inhibitors and Substrates of Cytochrome P450 2D6 (AID 891). Also: nearly all actives have a fitted effect of over 60% in size. Also: potency is read from the fitted curve at half-maximal effect. A digest of the protocol: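 Human CYP2D6 (5 nM) with 30 uM Luciferin-ME EGE (at Km) in 100 mM KPO4, compound preincubated 10 min, then NADPH regeneration system for 60 min at room temperature. Luciferin read by luminescence; normalized to 1.43 uM quinidine.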
Sequence of Cytochrome P450 2D6 (Homo sapiens) (P10635 whole entry, looked up): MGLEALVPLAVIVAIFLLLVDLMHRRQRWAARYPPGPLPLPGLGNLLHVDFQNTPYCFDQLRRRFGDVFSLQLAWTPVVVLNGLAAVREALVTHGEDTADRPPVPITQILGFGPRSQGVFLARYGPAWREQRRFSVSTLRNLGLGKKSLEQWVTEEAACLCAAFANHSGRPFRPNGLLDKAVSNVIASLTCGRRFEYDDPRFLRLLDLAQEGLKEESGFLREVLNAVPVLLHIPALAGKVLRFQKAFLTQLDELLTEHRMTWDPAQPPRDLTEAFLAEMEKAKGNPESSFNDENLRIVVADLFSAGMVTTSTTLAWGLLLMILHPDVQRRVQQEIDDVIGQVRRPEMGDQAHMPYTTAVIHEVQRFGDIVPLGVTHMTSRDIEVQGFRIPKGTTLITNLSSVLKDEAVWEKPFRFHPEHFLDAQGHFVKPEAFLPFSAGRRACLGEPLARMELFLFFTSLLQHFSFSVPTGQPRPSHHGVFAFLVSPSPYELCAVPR

Assay [18] addresses Cytochrome P450 2C19 (Homo sapiens) (UniProt P33261). Kind of assay: qHTS Assay for Inhibitors and Substrates of Cytochrome P450 2C19 (AID 899). Also: nearly all actives have a fitted effect of over 60% in size. Also: potency is read from the fitted curve at half-maximal effect. The essentials:
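Luminescent read-out of luciferin formed from Luciferin-H EGE (10uM, equal to KM). Enzyme 5nM in 50mM KPO4; compound added, 10 min at 37C, then NADPH regenerating system for 60 min at 37C. Full inhibition defined by 57uM ketoconazole.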

The nature of assay [19]: AP1 Signaling Pathway (AID 357; active = well fitted curve in either direction with a large enough effect, not every such curve was filed as active; also: % is scaled to controls: 0 for no effect and ±100 for the full control effect). The following applies: ME-180 AP-1-bla reporter, EGF-induced, beta-lactamase ratio, 5 h; at 17.2 µM (top of the series) unless noted. The essentials: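 Cells are seeded overnight, exposed to compound titrations and an EC50 level of EGF for 5 hours at 37 °C, then loaded with CCF4 dye for 2.5 hours. Beta-lactamase activity under the AP-1 element is read as a blue/green ratio.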

The nature of assay [20]: Stat Signaling Pathway (AID 446; active = well fitted curve in either direction with a large enough effect, not every such curve was filed as active;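 also: ME-180 cervical cancer cells given 40 pM IL-6 alongside compound; SIE-controlled beta-lactamase reporter measured as 460/530 nm FRET emission ratio; % is scaled to controls: 0 for no effect and ±100 for the full control effect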). The essentials: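 ME-180 cells carrying a SIE-driven beta-lactamase reporter are stimulated with 40 pM IL-6 for 5 h at 37C in the presence of compound. The 460/530 nm FRET substrate ratio is read after 2.5 h at RT. Data are normalised to 300 pM IL-6 and to 125 nM JAK inhibitor controls.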
Assay [21] concerns the target Cytochrome P450 3A4 (Homo sapiens) (UniProt P08684). Kind of assay: qHTS Assay for Inhibitors and Substrates of Cytochrome P450 3A4 (AID 884). Also: % is scaled to controls: 0 for no effect and ±100 for the full control effect; nearly all actives have a fitted effect of over 50% in size. The essentials:
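20 nM human CYP3A4 with 25 uM Luciferin-PPXE (at KM) in 200 mM KPO4, preincubated 10 min with compound; NADPH regeneration started a 60 min RT reaction. Luciferin detected by luminescence, normalized to 57 uM ketoconazole as full inhibition.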

For assay [22], the target named is DNA dC->dU-editing enzyme APOBEC-3G (Homo sapiens) (UniProt Q9HC16). Kind of assay: qHTS for inhibitors of Vif-A3G interactions: Validation (AID 588379). Also: 0% is about no effect. A digest of the protocol:
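HeLa cells stably expressing Vif and A3G-eYFP, 700 cells/well, incubated overnight at 37 deg C, then exposed to compound overnight at 37 deg C. Inhibition of Vif-mediated degradation read as increased yellow fluorescence (Ex 488/Em 500-530) by laser-scanning cytometry.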

Sequence of Cytochrome P450 2C9 (Homo sapiens) (P11712 whole entry, looked up): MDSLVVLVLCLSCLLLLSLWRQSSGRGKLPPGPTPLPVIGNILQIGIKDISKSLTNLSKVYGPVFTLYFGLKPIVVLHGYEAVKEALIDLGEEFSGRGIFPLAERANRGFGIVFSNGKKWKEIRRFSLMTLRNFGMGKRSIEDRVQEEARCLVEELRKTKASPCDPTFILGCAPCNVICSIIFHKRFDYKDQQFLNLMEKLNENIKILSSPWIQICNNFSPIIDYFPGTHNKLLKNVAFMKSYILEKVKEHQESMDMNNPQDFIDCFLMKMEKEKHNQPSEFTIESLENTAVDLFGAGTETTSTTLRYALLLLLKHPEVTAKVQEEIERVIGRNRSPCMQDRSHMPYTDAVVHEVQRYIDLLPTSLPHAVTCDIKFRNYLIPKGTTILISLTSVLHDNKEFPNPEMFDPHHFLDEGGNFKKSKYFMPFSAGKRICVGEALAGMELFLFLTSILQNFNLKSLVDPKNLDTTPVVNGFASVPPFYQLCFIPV
Sequence of Cytochrome P450 1A2 (Homo sapiens) (P05177 whole entry, looked up): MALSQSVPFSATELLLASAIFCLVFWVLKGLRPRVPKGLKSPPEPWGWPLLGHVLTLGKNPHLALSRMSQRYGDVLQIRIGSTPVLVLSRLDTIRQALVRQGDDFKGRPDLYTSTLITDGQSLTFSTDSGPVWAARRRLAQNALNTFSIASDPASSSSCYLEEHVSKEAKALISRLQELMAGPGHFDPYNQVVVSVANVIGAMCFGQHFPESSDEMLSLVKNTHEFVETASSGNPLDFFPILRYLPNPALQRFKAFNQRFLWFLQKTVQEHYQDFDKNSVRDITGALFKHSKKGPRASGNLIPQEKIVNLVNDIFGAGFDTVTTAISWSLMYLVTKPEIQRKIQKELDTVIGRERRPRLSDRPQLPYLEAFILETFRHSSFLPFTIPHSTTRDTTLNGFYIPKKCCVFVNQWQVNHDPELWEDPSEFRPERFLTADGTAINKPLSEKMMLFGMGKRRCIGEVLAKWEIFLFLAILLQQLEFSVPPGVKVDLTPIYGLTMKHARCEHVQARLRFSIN
Sequence of Cytochrome P450 2C19 (Homo sapiens) (P33261 whole entry, looked up): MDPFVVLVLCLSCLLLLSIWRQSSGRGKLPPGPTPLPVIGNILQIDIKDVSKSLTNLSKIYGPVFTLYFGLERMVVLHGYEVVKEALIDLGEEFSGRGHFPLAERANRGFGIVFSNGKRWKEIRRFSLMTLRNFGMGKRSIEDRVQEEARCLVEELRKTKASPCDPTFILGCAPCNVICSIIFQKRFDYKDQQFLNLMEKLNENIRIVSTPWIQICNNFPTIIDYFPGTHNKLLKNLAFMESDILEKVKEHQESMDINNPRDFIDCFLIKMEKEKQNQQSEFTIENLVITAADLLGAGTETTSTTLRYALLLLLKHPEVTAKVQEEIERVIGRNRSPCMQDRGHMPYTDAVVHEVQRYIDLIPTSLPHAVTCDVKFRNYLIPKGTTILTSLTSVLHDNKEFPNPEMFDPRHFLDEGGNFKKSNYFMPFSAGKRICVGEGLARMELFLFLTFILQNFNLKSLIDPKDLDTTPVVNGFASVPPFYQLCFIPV
Sequence of Cytochrome P450 3A4 (Homo sapiens) (P08684 whole entry, looked up): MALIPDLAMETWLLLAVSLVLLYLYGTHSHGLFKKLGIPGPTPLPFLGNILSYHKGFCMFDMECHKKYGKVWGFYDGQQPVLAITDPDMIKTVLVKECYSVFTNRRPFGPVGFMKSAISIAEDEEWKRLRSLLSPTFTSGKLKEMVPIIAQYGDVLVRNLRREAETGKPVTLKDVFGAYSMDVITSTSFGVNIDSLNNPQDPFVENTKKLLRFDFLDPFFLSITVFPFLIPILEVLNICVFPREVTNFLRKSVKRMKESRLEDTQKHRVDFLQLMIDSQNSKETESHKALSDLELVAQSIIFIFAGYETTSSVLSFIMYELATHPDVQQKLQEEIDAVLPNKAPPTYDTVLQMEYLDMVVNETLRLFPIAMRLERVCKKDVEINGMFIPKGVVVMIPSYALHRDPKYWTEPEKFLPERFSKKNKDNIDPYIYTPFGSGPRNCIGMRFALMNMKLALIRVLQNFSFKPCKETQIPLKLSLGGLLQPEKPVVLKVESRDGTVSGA
Sequence of Muscarinic acetylcholine receptor M1 (Rattus norvegicus) (P08482 whole entry, looked up): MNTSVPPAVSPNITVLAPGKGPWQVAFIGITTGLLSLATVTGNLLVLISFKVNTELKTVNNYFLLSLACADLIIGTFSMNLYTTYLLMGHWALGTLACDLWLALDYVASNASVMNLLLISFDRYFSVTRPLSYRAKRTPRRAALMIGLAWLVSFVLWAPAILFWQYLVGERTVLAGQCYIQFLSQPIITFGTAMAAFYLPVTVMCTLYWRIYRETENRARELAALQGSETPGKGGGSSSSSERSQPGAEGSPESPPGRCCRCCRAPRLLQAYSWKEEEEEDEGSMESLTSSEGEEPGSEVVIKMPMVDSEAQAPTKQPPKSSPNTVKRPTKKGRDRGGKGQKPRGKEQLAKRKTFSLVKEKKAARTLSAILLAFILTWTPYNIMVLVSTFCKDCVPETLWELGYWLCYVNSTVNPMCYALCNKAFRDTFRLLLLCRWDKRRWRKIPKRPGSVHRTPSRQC
Sequence of Alpha-galactosidase (Coffea arabica) (Q42656 whole entry, looked up): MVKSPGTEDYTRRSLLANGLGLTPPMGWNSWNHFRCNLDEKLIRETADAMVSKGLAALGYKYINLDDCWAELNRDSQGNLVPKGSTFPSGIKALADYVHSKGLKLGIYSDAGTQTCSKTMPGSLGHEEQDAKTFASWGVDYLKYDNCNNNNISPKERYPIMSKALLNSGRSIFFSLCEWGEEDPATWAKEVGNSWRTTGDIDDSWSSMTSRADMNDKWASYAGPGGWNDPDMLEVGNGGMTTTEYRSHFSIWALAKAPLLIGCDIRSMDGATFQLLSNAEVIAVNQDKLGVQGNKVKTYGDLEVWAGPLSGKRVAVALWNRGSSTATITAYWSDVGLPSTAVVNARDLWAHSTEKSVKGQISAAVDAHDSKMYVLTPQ

For `CCCCCCCCCCCCCC(=O)O[C@H]1[C@@H](C)[C@@]2(O)[C@@H](C=C(CO)C[C@]3(O)C(=O)C(C)=C[C@@H]23)C2C(C)(C)[C@]21OC(C)=O` (stereo not given in full), the Potency result in assay [1], in assay [5], in [6], in assay [8] and in [9] was “inactive” throughout. Further, the Potency in assay [2] was more than 46 µM; in assay [3] it was more than 46 µM; in assay [7], 0.02 µM (active). Also, the molecule was called inactive in assay [4], in [10], in assay [11], in assay [12], in [13] and in [14].

For `C=C1C/C(=C\C)C(=O)O[C@@H]2CCN3CC=C(COC(=O)[C@]1(C)O)[C@H]23`, the Potency entry in assay [1], in [16], in assay [17] and in assay [18] was “inactive” throughout. For the same molecule, the Potency in [2] and in [3] was more than 46 µM in each case. Further, the outcome in assay [4] and in [15] was inactive.

`O=CN1C[C@H]2C[C@@H](C1)c1cccc(=O)n1C2`: the Potency entry in [1], in assay [16], in assay [17] and in assay [18] was “inactive” throughout. Also, the Potency in assay [2] and in [3] was more than 46 µM throughout. Further, the molecule was called inactive in assay [4] and in [15].

As to `CO[C@@H](C)[C@](O)(C(=O)OC1=CCN2CC[C@H](O)[C@H]12)C(C)C`, the Potency entry in assay [1], in assay [16], in assay [17] and in assay [18] was “inactive” throughout. For the same molecule, the Potency in assay [2] and in [3] was more than 46 µM each time. Also, the molecule was classed as inactive in assay [4] and in assay [15].

Turning to `c1cc2c(cc1[C@H]1OC[C@H]3[C@@H]1CO[C@H]3c1ccc3c(c1)OCO3)OCO2`, the Potency is 2 µM (active) in [1]; more than 46 µM in [2]; more than 46 µM in [3]; 3.98 µM (active) in assay [16]; 15.8 µM (active) in assay [17]; 3.16 µM (active) in [18]. The result in assay [4] and in assay [15] was inactive.

In the case of `CCOC(=O)[C@@]1(C#N)[C@@H]2C=CC(C(N)=O)=CN2[C@@H](C(N)=O)[C@@H]1c1cccc(Cl)c1`, in assay [19], the activity change, negative = inhibition is -3.06%. For the same molecule, in [20], the molecule was classed as inactive. The Potency in assay [2] is more than 20.6 µM.

With `CC[C@]1(O)C(=O)OCc2c1cc1n(c2=O)Cc2cc3ccccc3nc2-1`, the Potency was 5.01 µM (active) in assay [1], more than 46 µM in assay [2] and more than 46 µM in assay [3]. The molecule was classed as inactive in [4] and in assay [22]. Moreover, the Potency entry in assay [16], in assay [21], in assay [17] and in [18] was “inactive” each time.

Consider `O=C(COc1ccc2ccccc2c1)N1CCN(C2CCN(Cc3ccccc3)CC2)CC1`, for which the activity change, negative = inhibition in [19] was 9.29%. Moreover, the molecule was called inactive in [20]. Besides, the Potency in [2] was more than 20.6 µM.

Regarding `C[C@H]1CCCC=CC2C[C@H](O)C[C@@H]2[C@H](O)/C=C\C(=O)O1` (stereo not given in full), the Potency in assay [1] was 15.8 µM (active); in [2], more than 46 µM. The call in assay [4] and in assay [15] was inactive.
